Source: PubChem BioAssay (Tox21)
Results filed as inconclusive are left out. Calls of active or inactive are those of the source. Unless noted, the call rests on the fitted dose curve; in most records, active means well fitted curve in the direction sought with a large enough effect in the repeat runs; inconclusive means weak or mixed curves; inactive means no such curve, though single readings can be large; an effect the other way counts as inactive or inconclusive.

How the values were obtained:
[1] = A CellTox Green Cytotoxicity Assay to monitor cytotoxicity in HEK293 cells - 32 hour (AID 1224881); further: nearly all actives have a fitted effect of over 40% in size; further: potency means the concentration at half of the fitted maximal effect
Procedure, shortened: (§1)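 Tox21 screen in HEK293: membrane-impermeant cyanine dye fluoresces on binding dead-cell DNA; compound pinned 5 h post-seeding, plates held at 37 C, signal read repeatedly through 40 h.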

[2] = A CellTox Green Cytotoxicity Assay to monitor cytotoxicity in HepG2 cells - 0 hour (AID 1224882); further: nearly all actives have a fitted effect of over 35% in size; further: potency means the concentration at half of the fitted maximal effect
Procedure, shortened: (§2)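 Measurements at 0, 8, 16, 24, 32 and 40 h of treatment captured CellTox Green fluorescence in HepG2 cells that had been co-plated with reagent and preincubated 5 h at 37 C/5% CO2.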

[3] = A CellTox Green Cytotoxicity Assay to monitor cytotoxicity in HepG2 cells - 32 hour (AID 1224883); further: nearly all actives have a fitted effect of over 50% in size; further: potency means the concentration at half of the fitted maximal effect
Procedure, shortened: as §2

[4] = qHTS RealTime-Glo MT Cell Viability Assay in HEK293 cells - 24 hour (AID 1224886); further: nearly all actives have a fitted effect of over 50% in size; further: potency means the concentration at half of the fitted maximal effect
Procedure, shortened: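 Luminescence generated by NanoLuc from substrate produced by living HEK293 cells served as the viability signal. Each value reflects the reading at its stated time point during continuous 40 h compound exposure at 37 C.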

[5] = qHTS RealTime-Glo MT Cell Viability Assay in HEK293 cells - 8 hour (AID 1224887); further: nearly all actives have a fitted effect of over 50% in size; further: potency means the concentration at half of the fitted maximal effect
Procedure, shortened: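 HEK293 + NanoLuc + prosubstrate, 600 cells/well; 5 h, 37 C/5% CO2; compound 23 nL in DMSO by pintool; 37 C; luminescence read at 0, 8, 16, 24, 32 and 40 h time points.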

[6] = A CellTox Green Cytotoxicity Assay to monitor cytotoxicity in HEK293 cells - 16 hour (AID 1224888); further: nearly all actives have a fitted effect of over 35% in size; further: potency means the concentration at half of the fitted maximal effect
Procedure, shortened: as §1

[7] = qHTS RealTime-Glo MT Cell Viability Assay in HepG2 cells - 0 hour (AID 1224889); further: nearly all actives have a fitted effect of over 50% in size; further: potency means the concentration at half of the fitted maximal effect
Procedure, shortened: (§3)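 Tox21 10K library screened in qHTS format on HepG2 cells carrying RealTime-Glo reagents. Compounds were added after a 5 h preincubation, and the luminescent signal from continuous culture was measured repeatedly during 40 h treatment.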

[8] = qHTS assay to identify small molecule antagonists of the estrogen receptor alpha (ER-alpha) signaling pathway using the BG1 cell line in the presence of 0.1 nM 17-beta-estradiol - cell viability counter screen (AID 1259241); further: nearly all actives have a fitted effect of over 40% in size; further: potency means the concentration at half of the fitted maximal effect
Procedure, shortened: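 Live-cell protease activity (CellTiter-Fluor fluorescence, 30 min) was read in the same wells after VM7Luc4E2 cells had been exposed to compounds with 0.1 nM 17beta-estradiol for 22 hr at 37C.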

[9] = qHTS assay to identify small molecule antagonists of the androgen receptor (AR) signaling pathway using the MDA cell line in the presence of 0.5 nM R1881 - cell viability counter screen (AID 1259242); further: nearly all actives have a fitted effect of over 45% in size; further: potency means the concentration at half of the fitted maximal effect
Procedure, shortened: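 Concentration-response screen of compounds for toxicity in MDA-kb2 reporter cells: 16 hr at 37C with 0.5 nM R1881, endpoint live-cell protease fluorescence measured in the reporter wells.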

[10] = target: Androgen receptor (Homo sapiens) (UniProt P10275); experiment: qHTS assay to identify small molecule antagonists of the androgen receptor (AR) signaling pathway using the MDA cell line in the presence of 0.5 nM R1881 (AID 1259243); further: nearly all actives have a fitted effect of over 50% in size; further: potency means the concentration at half of the fitted maximal effect
Procedure, shortened: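 With R1881 held at 0.5 nM (final), compound effects on MMTV-luciferase expression in MDA-kb2 cells were scored by luminescence after a 16 hr, 37C incubation.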

[11] = qHTS assay to identify small molecule phospholipidosis (PLD) inducers (AID 1259344; active means well fitted curve in the direction sought with a large enough effect; an effect the other way counts as inactive or inconclusive)
Procedure, shortened: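 Accumulated phospholipid, stained red by LipidTOX during 24 h compound treatment of HepG2 cells at 37 C, is quantified from images as pit number and intensity, normalised per cell using Hoechst-stained nuclei.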

[12] = qHTS assay to identify small molecule HDAC inhibitors (AID 1259364); further: potency means the concentration at half of the fitted maximal effect;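 further: wild-type HCT-116 cells with endogenous class I/II HDAC activity; nearly all actives have a fitted effect of over 45% in size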
Procedure, shortened: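 Screening used wild-type human colon HCT-116 cells incubated overnight, dosed with compounds for 2 hours, and assayed with a homogeneous luminogenic HDAC I/II reagent for 30 minutes at room temperature.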

[13] = qHTS assay to identify small molecule agonists of the sonic hedgehog signaling (Shh) pathway (AID 1259368; calls by dose curve;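 further: NIH/3T3-derived 3T3Gli1-Luc cells carrying a stable Gli1-driven firefly luciferase reporter; series mostly up to about 92 µM; nearly all actives have a fitted effect of over 15% in size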)
Procedure, shortened: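 Hedgehog pathway agonism scored by increased firefly luciferase luminescence in 3T3Gli1-Luc cells treated 24 hr at 37 C; detection used a 30 min room-temperature reagent incubation.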

[14] = A CellTox Green Cytotoxicity Assay to monitor cytotoxicity in HepG2 cells - 8 hour (AID 1224890); further: nearly all actives have a fitted effect of over 45% in size
Procedure, shortened: as §2

[15] = target: Estrogen receptor (Homo sapiens) (UniProt P03372); experiment: qHTS assay to identify small molecule antagonists of the estrogen receptor alpha (ER-alpha) signaling pathway using the BG1 cell line in the presence of 0.1 nM 17-beta-estradiol (AID 1259244); further: nearly all actives have a fitted effect of over 50% in size; further: potency means the concentration at half of the fitted maximal effect
Procedure, shortened: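 Compounds were tested against 0.1 nM (final) 17beta-estradiol in VM7Luc4E2 cells, which express full-length ER-alpha and an ERE-luciferase reporter; luminescence was recorded following 22 h exposure.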

[16] = qHTS assay to identify small molecule HDAC inhibitors - cell viability counter screen (AID 1259365)
Procedure, shortened: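 HCT-116 (wild type), 1,500 cells/well, overnight 37C/5% CO2; compound in DMSO 2hr; CellTiter-Glo 30min RT; luminescence read.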

[17] = A CellTox Green Cytotoxicity Assay to monitor cytotoxicity in HEK293 cells - 8 hour (AID 1224884); further: nearly all actives have a fitted effect of over 35% in size
Procedure, shortened: as §1

[18] = qHTS RealTime-Glo MT Cell Viability Assay in HepG2 cells - 16 hour (AID 1224885); further: nearly all actives have a fitted effect of over 50% in size; further: potency means the concentration at half of the fitted maximal effect
Procedure, shortened: as §3

[19] = qHTS assay to identify small molecule agonists of the sonic hedgehog signaling (Shh) pathway - cell viability counter screen (AID 1259366); further: nearly all actives have a fitted effect of over 50% in size
Procedure, shortened: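 CellTiter-Fluor fluorescence read-out, 1 hr at 37C, added after 23hr compound exposure. Cells: 3T3 Gli1-Luc, an NIH/3T3 clone with stably integrated Gli1-Luc reporter, plated 4hr before compound.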

[20] = qHTS assay to identify small molecule antagonists of the sonic hedgehog signaling (Shh) pathway - cell viability counter screen (AID 1259367); further: nearly all actives have a fitted effect of over 55% in size
Procedure, shortened: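 CellTiter-Fluor signal in conditioned medium-stimulated 3T3 Gli1-Luc cells, 23 hr compound exposure, 37C.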
On the % scale 0 is the no-effect control and ±100 the full control effect.

Chain of Androgen receptor (Homo sapiens) (P10275 whole entry, looked up): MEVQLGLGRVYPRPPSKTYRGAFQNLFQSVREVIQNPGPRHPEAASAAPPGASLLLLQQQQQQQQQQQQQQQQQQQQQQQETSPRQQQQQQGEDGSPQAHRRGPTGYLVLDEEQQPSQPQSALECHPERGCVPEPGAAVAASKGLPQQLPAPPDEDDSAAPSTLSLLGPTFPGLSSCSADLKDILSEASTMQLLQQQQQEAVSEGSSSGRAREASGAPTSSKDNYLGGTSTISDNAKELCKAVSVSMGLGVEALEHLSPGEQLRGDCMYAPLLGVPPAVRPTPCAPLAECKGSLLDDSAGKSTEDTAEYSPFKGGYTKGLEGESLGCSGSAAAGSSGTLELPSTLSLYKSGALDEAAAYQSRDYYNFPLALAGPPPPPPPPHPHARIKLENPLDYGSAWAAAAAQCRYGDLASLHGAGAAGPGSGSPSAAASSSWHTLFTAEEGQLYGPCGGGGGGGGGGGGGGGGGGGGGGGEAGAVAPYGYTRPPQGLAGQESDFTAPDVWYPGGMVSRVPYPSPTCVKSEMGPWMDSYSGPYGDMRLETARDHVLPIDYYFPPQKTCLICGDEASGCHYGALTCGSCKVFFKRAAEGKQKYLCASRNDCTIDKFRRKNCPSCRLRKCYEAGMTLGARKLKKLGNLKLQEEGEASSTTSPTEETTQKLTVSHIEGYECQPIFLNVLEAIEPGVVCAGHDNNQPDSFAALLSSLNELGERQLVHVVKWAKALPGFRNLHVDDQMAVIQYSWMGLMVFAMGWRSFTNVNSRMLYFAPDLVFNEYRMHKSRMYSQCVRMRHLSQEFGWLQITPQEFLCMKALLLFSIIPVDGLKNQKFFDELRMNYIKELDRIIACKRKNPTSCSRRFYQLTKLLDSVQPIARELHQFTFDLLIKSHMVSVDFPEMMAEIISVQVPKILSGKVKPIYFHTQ
Chain of Estrogen receptor (Homo sapiens) (P03372 whole entry, looked up): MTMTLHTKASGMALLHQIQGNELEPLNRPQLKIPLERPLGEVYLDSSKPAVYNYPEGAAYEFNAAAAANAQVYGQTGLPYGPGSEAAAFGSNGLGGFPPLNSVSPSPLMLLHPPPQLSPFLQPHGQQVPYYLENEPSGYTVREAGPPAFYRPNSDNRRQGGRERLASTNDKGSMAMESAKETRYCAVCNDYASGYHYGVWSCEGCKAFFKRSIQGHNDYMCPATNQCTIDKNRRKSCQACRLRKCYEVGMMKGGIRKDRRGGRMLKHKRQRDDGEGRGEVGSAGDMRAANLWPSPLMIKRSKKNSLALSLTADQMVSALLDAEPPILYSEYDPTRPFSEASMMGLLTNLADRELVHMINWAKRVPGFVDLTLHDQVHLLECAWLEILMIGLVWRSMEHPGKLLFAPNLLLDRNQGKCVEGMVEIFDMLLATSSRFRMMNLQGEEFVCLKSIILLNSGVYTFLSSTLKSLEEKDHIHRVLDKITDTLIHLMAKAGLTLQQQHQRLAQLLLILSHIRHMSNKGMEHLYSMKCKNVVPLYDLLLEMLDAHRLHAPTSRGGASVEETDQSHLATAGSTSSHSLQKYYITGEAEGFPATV

CCCCCCCCCc1ccc(OCCOCCO)cc1
active: Potency [1] 14.5 µM | Potency [3] 20.5 µM | Potency [4] 1.3 µM | Potency [5] 3.25 µM | Potency [6] 14.5 µM | Potency [8] 8.1 µM | Potency [9] 5.74 µM | Potency [10] 2.28 µM
inactive: Potency [2] | Potency [7] | Potency [11] | Potency [12] | outcome [13]

CCCCCCOC(=O)NC(=N)c1ccc(NCc2nc3cc(C(=O)N(CCC(=O)OCC)c4ccccn4)ccc3n2C)cc1
inactive: Potency [1] | Potency [2] | Potency [7] | Potency [14] | Potency [16]
active: Potency [3] 23.9 µM | Potency [4] 9.52 µM | Potency [5] 9.52 µM | Potency [15] 23.7 µM

COC(=O)C1=C(C)NC(COC(N)=O)=C(C(=O)OC(C)C)C1c1cccc(Cl)c1Cl (configuration not stated)
active: Potency [18] 23.9 µM | Potency [4] 26.8 µM | Potency [7] 1.9 µM
inactive: Potency [1] | Potency [2] | Potency [17] | Potency [6] | Potency [14] | Potency [8] | Potency [10] | Potency [15] | PLD induction [11] -2.54% [at 7.66 µM] | Potency [12] | Potency [16] | outcome [13]

CCOC(=O)C(O)c1ccccc1 (configuration not stated)
inactive: Potency [1] | Potency [2] | Potency [3] | Potency [18] | Potency [4] | Potency [5] | Potency [6] | Potency [14] | Potency [9] | Potency [10] | Potency [15] | Potency [12] | Potency [19] | Potency [20] | outcome [13]

CCN(CC)c1ccc(C(=C2C=CC(=[N+](CC)CC)C=C2)c2cc(S(=O)(=O)O)ccc2S(=O)(=O)[O-])cc1
active: Potency [10] 7.5 µM | Potency [12] 9.44 µM
inactive: Potency [1] | Potency [2] | Potency [3] | Potency [18] | Potency [4] | Potency [5] | Potency [6] | Potency [7] | Potency [14] | outcome [13]

C=CC(=O)OCCOc1ccccc1
inactive: Potency [1] | Potency [2] | Potency [3] | Potency [18] | Potency [4] | Potency [5] | Potency [7] | Potency [14] | Potency [8] | Potency [9] | Potency [12] | Potency [16] | Potency [20] | outcome [13]

CCCCOC(=O)CCCCCCCC(=O)OCCCC
inactive: Potency [1] | Potency [2] | Potency [3] | Potency [18] | Potency [4] | Potency [5] | Potency [6] | Potency [7] | Potency [14] | Potency [8] | Potency [9] | Potency [12] | Potency [19] | Potency [20] | outcome [13]

C[N+]1(C)CCC(OC(=O)C(O)(c2ccccc2)C2CCCC2)C1 (configuration not stated)
active: Potency [2] 26.8 µM
inactive: Potency [3] | Potency [18] | Potency [4] | Potency [5] | Potency [7] | Potency [14] | Potency [9] | Potency [15] | Potency [11] | Potency [16] | Potency [19] | Potency [20] | outcome [13]

C#C[C@]1(O)CC[C@H]2[C@@H]3CCc4cc(OC5CCCC5)ccc4[C@H]3CC[C@@]21C
inactive: Potency [1] | Potency [2] | Potency [17] | Potency [6] | Potency [7] | Potency [8] | Potency [9] | Potency [12] | Potency [16] | Potency [20]

CCCCCCCCCCO[C@@H]1O[C@H](CO)[C@@H](O)[C@H](O)[C@H]1O
inactive: Potency [2] | Potency [3] | Potency [17] | Potency [18] | Potency [5] | Potency [6] | Potency [14] | Potency [8] | Potency [9] | Potency [15] | Potency [16] | Potency [20] | outcome [13]

c1ccc(C(O[C@H]2CCCN(CCc3ccc4c(c3)OCO4)C2)c2ccccc2)cc1
inactive: Potency [1] | Potency [2] | Potency [18] | Potency [5] | Potency [6] | Potency [7] | Potency [15] | Potency [12] | Potency [16] | Potency [19] | Potency [20] | outcome [13]

O=C(Cl)c1cc(C(=O)Cl)cc(C(=O)Cl)c1
active: Potency [5] 49 µM
inactive: Potency [2] | Potency [7] | Potency [8] | Potency [9] | Potency [15] | Potency [12] | Potency [20]

CN(C)c1ccc(C(c2ccccc2)c2ccc(N(C)C)cc2)cc1
inactive: Potency [2] | Potency [3] | Potency [17] | Potency [5] | Potency [6] | Potency [7] | Potency [14] | Potency [8] | Potency [9] | Potency [12] | Potency [16] | Potency [19] | Potency [20] | outcome [13]

CNCCCN1c2ccccc2CCc2ccccc21
inactive: Potency [2] | Potency [17] | Potency [18] | Potency [5] | Potency [14] | Potency [8] | Potency [15] | Potency [12] | Potency [16] | outcome [13]
active: Potency [3] 26.8 µM

COc1ccc(C(=O)c2ccc(OC)cc2O)c(O)c1
active: Potency [4] 24.7 µM | Potency [12] 30.9 µM
inactive: Potency [2] | Potency [3] | Potency [18] | Potency [14] | Potency [8] | Potency [15] | Potency [16] | Potency [19] | Potency [20] | outcome [13]

CC1=CC[C@H](C(C)C)C=C1
inactive: Potency [1] | Potency [3] | Potency [18] | Potency [4] | Potency [5] | Potency [6] | Potency [7] | Potency [14] | Potency [9] | Potency [15] | Potency [16] | Potency [19] | Potency [20] | outcome [13]

COc1ccc2cccc(CCNC(C)=O)c2c1
inactive: Potency [1] | Potency [17] | Potency [18] | Potency [4] | Potency [5] | Potency [6] | Potency [7] | Potency [8] | Potency [9] | Potency [10] | Potency [15] | Potency [12] | Potency [19] | Potency [20]

C[C@H](CCC(=O)O)[C@H]1CC[C@H]2[C@@H]3CC[C@@H]4C[C@H](O)CC[C@]4(C)[C@H]3C[C@H](O)[C@]12C
inactive: Potency [2] | Potency [3] | Potency [18] | Potency [4] | Potency [7] | Potency [14] | Potency [8] | Potency [9] | Potency [15] | Potency [12] | Potency [16] | outcome [13]
